For nine molecules, inhibition results are on record in PubChem BioAssay AID1210 (NMMLSC, 2008).

This test deals with Estrogen receptor beta (Homo sapiens) (UniProt Q92731). The experiment in a line: displacement of fluorescent estrogen from ERbeta – cell-based, Cos7 ERbeta-GFP, flow cytometry, primary screen (AID 1210).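 Note: 0% = DMSO vehicle wells and 100% = complete loss of labeled estradiol signal.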 To be noted: fluorescent estrogen binding, ligand binding inhibition, at 0.1 µM, stronger effect = higher value.
Chain of Estrogen receptor beta (Homo sapiens) (Q92731 whole entry, looked up): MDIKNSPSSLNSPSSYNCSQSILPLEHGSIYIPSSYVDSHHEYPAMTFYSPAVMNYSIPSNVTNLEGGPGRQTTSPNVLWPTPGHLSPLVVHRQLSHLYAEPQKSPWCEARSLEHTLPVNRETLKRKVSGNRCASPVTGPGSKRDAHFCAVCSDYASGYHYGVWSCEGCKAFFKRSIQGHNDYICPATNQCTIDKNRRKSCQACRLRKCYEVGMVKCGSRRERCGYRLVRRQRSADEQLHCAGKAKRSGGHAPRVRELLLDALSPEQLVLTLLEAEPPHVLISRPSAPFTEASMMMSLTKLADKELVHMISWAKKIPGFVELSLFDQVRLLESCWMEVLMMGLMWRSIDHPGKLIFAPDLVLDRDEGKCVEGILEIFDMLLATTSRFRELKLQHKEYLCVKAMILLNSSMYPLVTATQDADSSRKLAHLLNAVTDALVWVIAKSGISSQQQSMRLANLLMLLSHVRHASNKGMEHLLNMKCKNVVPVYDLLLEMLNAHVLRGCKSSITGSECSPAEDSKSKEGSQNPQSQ
Molecule `Cc1ccc(S(=O)(=O)Cc2ccc(C(=O)N3CCC4(CC3)OCCO4)o2)cc1` had an inhibition of 7%.
Next, `CCOc1ccccc1N1C(=O)NC(=O)C(CCc2ccncc2)(CCc2ccncc2)C1=O`: 35%; `O=C(O)c1cccc2c1NC(c1cccc([N+](=O)[O-])c1)C1CC(Sc3ccccc3[N+](=O)[O-])C(Cl)C21` (centres undefined): 11%.
`O=C(O)c1ccc2c(c1)C1C(Cl)C(Sc3ccccc3[N+](=O)[O-])CC1C(c1cccc([N+](=O)[O-])c1)N2` (centres undefined) returned an inhibition of 6%.
Next, `CC(=O)c1ccc2c(c1)C1C(Cl)C(Sc3ccccc3[N+](=O)[O-])CC1C(c1ccccc1[N+](=O)[O-])N2` (centres undefined): 6%; `COc1ccc(Cn2c(N)c(C(=O)NCc3ccco3)c3nc4ccccc4nc32)cc1`: 13%; `CC(=O)c1ccc2c(c1)C1C(Cl)C(Sc3ccccc3[N+](=O)[O-])CC1C(c1ccccc1)N2` (centres undefined): 22%.
The same measure for `C[C@H]1CCC[C@@H](O)CCC/C=C/c2cc(O)cc(O)c2C(=O)O1`: 62%; for `NC(=O)c1ccc(N=Nc2c(O)[nH]c(=O)[nH]c2=O)cc1`: 17%.
